Drawing on PubChem BioAssay (NCATS), this text covers Potency for ten molecules.

Records with an inconclusive call do not appear. A call without a number means that no potency is given here. The source made the active and inactive calls. The call rests on the fitted dose curve; in most records, active means well fitted cell-killing curve with a large enough effect; inconclusive means small, poorly fitted or top-dose-only effect, or effect the other way; inactive means no such curve, though single readings can be large or run the other way.
Potency means the concentration at half of the fitted maximal effect.

This test in a line: qHTS of pediatric cancer cell lines to identify multiple opportunities for drug repurposing: Confirmatory screen for Saos-2 cells (AID 1347127). Further: nearly all actives have a fitted effect of over 60% in size. The following applies: Saos-2 osteosarcoma cell viability; series mostly up to 45.9 µM. The method in brief: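 Cells (500-1,000/well) in growth media were settled 5 h at 37 degrees C, then given compounds for 48 h. Viability was read as CellTiter-Glo luminescence. Primary runs used MIPE at 11 points (0.78 nM-46 µM) and NPC at 8 points (0.59 nM-46 µM); follow-ups used 11 points.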
(In general: In qHTS, concentration-response curves come from the screen itself.)
As to `O=C1C(I)=CC(=C(c2cc(I)c(O)c(I)c2)c2ccccc2C(=O)O)C=C1I`, the Potency result is “inactive”.

Take `CC[C@@H]1[C@@H](C)O[C@@](O)([C@@H](C)[C@H](O)[C@H](C)[C@H]2OC(=O)C=CC=C[C@@H](C)[C@@H]([C@@H](C)[C@@H](O)[C@H](C)[C@@]3(O)C[C@H](O[C@H]4C[C@H](O)[C@H](O)[C@H](C)O4)[C@H](CC)[C@@H](C)O3)OC(=O)C=CC=C[C@@H]2C)C[C@H]1O[C@H]1C[C@H](O)[C@H](O)[C@H](C)O1`: the Potency entry is “inactive”.

`CS(=O)(=O)c1ccc(C(=O)C2C(=O)CCCC2=O)c([N+](=O)[O-])c1`: the Potency result was “inactive”.

Take `O=C(Nc1ccncc1)C(=O)c1cn(Cc2ccc(Cl)cc2)c2ccccc12`: the Potency is 0.585 µM (active).

For `COc1cc2cc(c1Cl)N(C)C(=O)C[C@H](OC(=O)C(C)C)[C@]1(C)O[C@H]1[C@H](C)[C@@H]1C[C@@](O)(NC(=O)O1)[C@H](OC)C=CC=C(C)C2`, the Potency was 26.1 µM (active).

`O=c1[nH]c2ccc(Cl)cc2c(N[C@@H]2CN3CCC2CC3)c1-c1nc2ccccc2[nH]1`: the Potency is 1.31 µM (active).

For `CC(C)(C)C(O)C(Oc1ccc(Cl)cc1)n1cncn1` (stereo not given), the Potency result is “inactive”.

As for `COc1cc([C@@H]2c3cc4c(cc3[C@@H](O)C3COC(=O)C32)OCO4)cc(OC)c1O` (stereo not given in full), the Potency result was “inactive”.

Turning to `CC(=O)[O][Hg][c]1ccccc1`, the Potency was 1.17 µM (active).

Take `CC(C)(O)C=CC(=O)[C@](C)(O)[C@H]1[C@H](O)C[C@]2(C)[C@@H]3CC=C4[C@@H](C=C(O)C(=O)C4(C)C)[C@]3(C)C(=O)C[C@@]12C`: the Potency was 0.147 µM (active).
